# Measured values as given in PubChem BioAssay AID504332 (National Center for Advancing Translational Sciences (NCATS), 2011).
# Several values for one entry are separate records, joined by “and”; a condition that tells them apart may be missing. Equal entries are not always repeated. Among all 350,000 compounds or so, about 31,000 (8.9%) were called active. Roughly 15% stayed inconclusive and do not appear here. The sample as a whole holds a higher share of actives than the screen did. A number with no mark means an inactive call. Calls come from the whole dose curve; as a rule, active = well fitted inhibition curve with a large enough effect; inconclusive = small, poorly fitted or top-dose-only effect; inactive = no such curve, though single readings can be large or run the other way.
# Biological target: Histone-lysine N-methyltransferase EHMT2 (Homo sapiens) (UniProt Q96KQ7)
# Assay: qHTS Assay for Inhibitors of Histone Lysine Methyltransferase G9a; note: nearly all actives have a fitted effect of over 75% in size
# Conditions: G9a H3K9 monomethylation, AlphaScreen, 2 h; series mostly up to 102 µM; activity, negative = inhibition: at the top concentration
# Method in brief: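 Methyltransferase reactions run at room temperature for 2 h (20 nM enzyme, 500 nM biotin-H3K9 peptide, 20 uM SAM) after a 15 min compound preincubation; product detected by AlphaScreen beads and anti-H3K9me1 antibody.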
# % is set by controls: 0 for no effect and ±100 for the full control effect; potency is the fitted concentration of half-maximal effect.
# Sequence of Histone-lysine N-methyltransferase EHMT2 (Homo sapiens) (Q96KQ7 913-1193 limits assumed): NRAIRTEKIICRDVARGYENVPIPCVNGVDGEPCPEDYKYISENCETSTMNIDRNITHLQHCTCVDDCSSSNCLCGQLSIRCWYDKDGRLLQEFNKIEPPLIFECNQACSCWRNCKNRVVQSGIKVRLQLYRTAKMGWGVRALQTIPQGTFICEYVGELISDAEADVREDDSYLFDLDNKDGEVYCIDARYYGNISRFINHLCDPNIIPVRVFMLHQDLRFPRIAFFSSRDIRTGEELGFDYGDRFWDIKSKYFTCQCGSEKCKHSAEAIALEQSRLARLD
SMILES,"activity, negative = inhibition",Potency
CC1=C2C(=O)C3C(CC=C4CC(OC5OC(O)C(O)C(O)C5CO)CCC43C)C2CCC12OC1CC(C)CNC1C2C (stereo not drawn),-0.0918%,
Clc1ccc2nc3c(c(-c4ccccc4)c2c1)CNCC3,-15.8% [at 59 µM],
c1csc(CN2CCCC3(CCNCC3)C2)n1,7.82% [at 12.7 µM],
CC(Cc1cccs1)NCc1ccc(Cl)cc1 (stereo not drawn),-3.26%,
O=c1c2ccccc2nc(-c2ccccc2)n1-c1ccccn1,0.769% [at 0.501 µM],
O=C1NC(=O)C(C/C=C/c2ccccc2)C(=O)N1,,25.1 µM (active)
N#CC(C#N)=Cc1cc(O)c(O)c([N+](=O)[O-])c1,,14.1 µM (active) and 15.8 µM (active)
CC(=O)Cc1ccc(OC(C)C)cc1,-0.528%,
O=C(Nc1cccc(F)c1)N1CC[C@@]2(CCCN(C(=O)Oc3ccccc3)C2)C1,-11.3% [at 12.7 µM],
c1ccc(CN2CC[C@@]3(CCCNC3)C2)cc1,-24.8% [at 12.7 µM],
CCOCCc1c(O)[nH]c(=S)[nH]c1=O,5.61%,
CCCOC(=O)C1C2c3ccccc3C(c3ccccc32)C1C(=O)O (stereo not drawn),-36.6%,
Clc1cccc(Cl)c1Cl,8.54% [at 0.501 µM],
CCOc1ccc(C2SCC(=O)Nc3c2c(C)nn3C2CCOC(C)(C)C2)cc1 (stereo not drawn),-15.8%,
OC(Cn1c2ccccc2c2ccccc21)C[n+]1ccccc1 (stereo not drawn),18.9%,
CCOC(=O)c1c(N)n(Cc2ccccc2)c2nc3ccccc3nc12,-1.61%,
COC(=O)C1=C(c2ccc(-c3ccccc3)c(F)c2)C[C@@H]2CC[C@H]1N2C(=O)NCc1ccc(F)cc1,12.5% [at 0.501 µM],
CCC1(C)CC(=O)NC1=O (stereo not drawn),28.2% [at 12.7 µM],
CN(C)C(=O)Oc1ccc(NC(=O)N2CCOCC2)cc1,53.9%,
COc1cccc(N2C(=O)NC(=O)/C(=C\c3ccc([N+](=O)[O-])s3)C2=O)c1,,7.94 µM (active)
ClC(Cl)(Cl)c1ccccc1,-20.6% [at 0.501 µM],
CNC(=O)N(C)c1nnc(C(C)(C)C)s1,-1.28% [at 12.7 µM],
Cc1cccc(-n2c(C)nc3cc(C(=O)N4CCC5(CC4)OCCO5)ccc32)c1,-27.9%,
O=C1NC(=O)N(c2ccc(F)cc2)C(=O)/C1=C/c1ccc2c(c1)CCCN2Cc1ccccc1,,12.6 µM (active)

SMILES,"activity, negative = inhibition",Potency
COc1cccc(N2C(=O)NC(=O)/C(=C\c3cn(C)c4ccccc34)C2=O)c1,-16.1%,
c1cc2c(cc1CCNC1CCCCCC1)OCO2,,8.91 µM (active)
CC(C)c1ccc(-n2c(O)c(/C=N/N3CCOCC3)c(=O)[nH]c2=S)cc1,,50.1 µM (active)
CC[N+](C)(CC)CCC[n+]1c(-c2ccccc2)c2cc(N)ccc2c2ccc(N)cc21,,5.01 µM (active)
COc1ccc2c(c1O)-c1cccc3c1[C@@H](C2)N(C)CC3,,7.94 µM (active)
CC(C(=O)Nc1ccc(Cl)cc1Cl)N1CC=C(c2ccccc2)CC1 (stereo not drawn),81.9% [at 59 µM],
CCN1C[C@]2(C)CC[C@H](O)[C@@]34[C@@H]5CC6[C@@H](OC)C[C@@](O)([C@@H]5[C@@H]6O)[C@H](C[C@@H]23)[C@H]14,28.6% [at 21.5 µM],
CCN(CC)C(=O)c1ccc(NC(=O)c2cc(-n3cnnc3)ccc2Cl)cc1,-47.2% [at 12.7 µM],
COc1cc2c(cc1OC)[C@@H]1C(=O)c3ccc(O)c(CC=C(C)C)c3OC1CO2 (stereo partly drawn),-32.8% [at 2.33 µM],
COC(=O)C1=C(c2ccc(F)cc2F)C[C@@H]2CC[C@H]1N2C(=O)NC1CC1,2.71% [at 0.501 µM],
COC(=O)C1=C(c2cccc(OCc3ccccc3)c2)C[C@@H]2CC[C@H]1N2C(=O)NCc1ccc(Br)cc1,-5.98% [at 0.501 µM],
CC(Cc1ccccc1)NC=O (stereo not drawn),2.33% [at 12.7 µM],
N#Cc1ccc(Cn2cc(C(=O)c3ccco3)c3ccccc32)cc1,6.49% [at 59 µM],
COc1ccc(C(=O)CC2C(=O)N(C)C(=O)N(C)C2=O)cc1,,2.24 µM (active)
COCCNC(=O)CN1C2CCC1CC(O)(c1cccnc1)C2 (stereo not drawn),-5.11%,
COc1ccc(-c2nn(CCC#N)cc2C(=O)Nc2ccc(C(C)=O)cc2)cc1,38.3%,
O=C(N/N=C/c1c(O)n(C2CC2)c(=S)[nH]c1=O)c1ccccc1,-6.95%,
CCOc1cc(N2CCOCC2)c(OCC)cc1NC(=O)C1=NN(c2cccc(C)c2)C(=O)CC1,,11.2 µM (active)
CCNC[C@H](O)c1cccc(O)c1,5.63% [at 21.5 µM],
O=C(c1ccccc1[N+](=O)[O-])N1CCC2(CC1)OCCO2,-1.06%,
CCOC(=O)C(O)(c1ccc(NC(=O)c2ccco2)c(OC)c1)C(F)(F)F (stereo not drawn),-45.5% [at 2.33 µM],
CNP1(NC)=Nc2nn(-c3ccccc3)c(N)c2C(c2ccccc2)=N1,1.22% [at 59 µM],
O=C1NC(=O)N(Cc2ccco2)C(=O)/C1=C\c1ccc(-c2ccc(F)cc2)o1,,12.6 µM (active)
O=C(c1cc(S(=O)(=O)N2CCOCC2)ccc1F)N1CCC2(CC1)OCCO2,-11% [at 12.7 µM],
